DAX1 inh-1: inhibitors of DAX1 repression of SF-1 activated StAR promoter. actives 1.1% (n = 370,000). HEK293T StAR-luciferase reporter, SF-1/DAX-1 repression relief. inhibition, % at 6.8 µM;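 active means inhibition above the mean over all tested compounds plus 3 SD, cut at about 3.6% in these data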;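 further: 0% = DAX-1 cells with DMSO and 100% = cells lacking DAX-1 with DMSO; higher inhibition means more luminescence from relief of DAX-1 repression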
AHR act: activates the human aryl hydrocarbon receptor; P35869; activation, % at 5 µM; AHR-responsive luciferase reporter cells, luminescence; actives 2.5% (n = 320,000); in the data active means activation above about 47%;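 further: 0% = vehicle wells and 100% = reference agonist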
Target sequence (P35869 whole entry, looked up): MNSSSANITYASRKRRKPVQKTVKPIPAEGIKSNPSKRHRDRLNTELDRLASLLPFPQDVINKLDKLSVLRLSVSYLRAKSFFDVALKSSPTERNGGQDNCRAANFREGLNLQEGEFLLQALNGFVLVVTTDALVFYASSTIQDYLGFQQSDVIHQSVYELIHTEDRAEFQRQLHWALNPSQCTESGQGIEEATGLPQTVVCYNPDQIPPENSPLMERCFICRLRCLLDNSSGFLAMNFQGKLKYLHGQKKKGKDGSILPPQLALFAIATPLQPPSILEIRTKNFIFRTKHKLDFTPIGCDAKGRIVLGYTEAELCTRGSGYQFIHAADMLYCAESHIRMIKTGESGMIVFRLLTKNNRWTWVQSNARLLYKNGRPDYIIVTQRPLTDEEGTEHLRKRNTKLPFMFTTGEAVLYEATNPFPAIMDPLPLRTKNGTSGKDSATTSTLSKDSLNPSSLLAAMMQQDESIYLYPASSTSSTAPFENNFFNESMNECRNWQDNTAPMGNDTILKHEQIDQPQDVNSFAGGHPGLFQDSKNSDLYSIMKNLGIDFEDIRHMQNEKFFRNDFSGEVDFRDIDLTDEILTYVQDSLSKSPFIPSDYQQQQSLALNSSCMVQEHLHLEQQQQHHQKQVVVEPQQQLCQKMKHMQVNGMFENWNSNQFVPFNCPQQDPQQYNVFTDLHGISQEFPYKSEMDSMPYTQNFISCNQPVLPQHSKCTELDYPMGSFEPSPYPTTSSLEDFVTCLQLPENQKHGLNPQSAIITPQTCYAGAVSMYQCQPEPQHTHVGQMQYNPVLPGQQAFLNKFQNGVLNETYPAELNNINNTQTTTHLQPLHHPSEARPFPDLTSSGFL
DAX1 inh-2: NR0B1 (DAX1) inhibition. P51843. inhibition, % at 6.75 µM. HEK293 Gal4-DAX1 luciferase reporter, luminescence. actives 0.99% (n = 340,000);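 active means inhibition above the mean over all tested compounds plus 3 SD, cut at about 4.2% in these data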;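 further: 0% = DAX1-transfected cells with DMSO and 100% = empty-vector control cells with DMSO; inhibition shows as a rise in luminescence from relieved DAX1 repression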
hgDAF-12 ag: agonists of H. glycines DAF-12 nuclear receptor; actives 1.8% (n = 370,000); activation, % at 6.8 µM; HEK293 GAL4-hgDAF12 UAS-luciferase reporter, agonist luminescence; normalized to butyrate control;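 active means activation above a cutoff set at the mean of all screened compounds plus 3 SD, cut at about 10% in these data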;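 further: 0% = DMSO wells and 100% = sodium butyrate wells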
hcDAF12 agonist: activators of H. contortus DAF-12 nuclear receptor; activation, % at 6.8 µM; HEK293 hcDAF-12 lit1-tk-luc reporter, luminescence; 0% DMSO, 100% Δ7-dafachronic acid; actives 1.4% (n = 370,000);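 active means activation above the mean of all tested compounds plus 3 SD, cut at about 5.5% in these data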;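 further: 100% = response to 3 µM Δ7-dafachronic acid high control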
ssDAF-12 act: activates DAF-12 receptor from parasite S. stercoralis | activation, % at 6.8 µM | AID 652126 | HEK293 ssDAF-12/GRIP1 lit1-tk-luc reporter, luminescence; % of 3 µM dafachronic acid response | actives 1% (n = 370,000);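 active means activation above the mean over all tested compounds plus 3 SD, cut at about 0.9% in these data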;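 further: 0% = DMSO-only wells and 100% = 3 µM delta7-dafachronic acid wells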
Starred values were filed as active, the others as inactive; . = no result given. Most compounds without a hit are left out; they make up all but 5.7% or so of the library.

SMILES	DAX1 inh-1	AHR act	DAX1 inh-2	hgDAF-12 ag	hcDAF12 agonist	ssDAF-12 act
CCOC(=O)C1CCN(C(=O)c2ccc(Cl)c(NC3=NC4CS(=O)(=O)CC4S3)c2)CC1 (configuration not stated)	0.6	4.6	1.1	2.4	0.3	-1.1
O=C1C(C=NCc2ccccn2)=C(O)c2ccccc21	1.9	60.3*	1.4	9.2	3.0	-1.3
O=C(Nc1ccc2oc(=O)ccc2c1)c1cc2ccccc2o1	-0.4	-5.0	2.2	5.7	4.0	-0.5
Cc1nn(Cc2ccccc2)c(Cl)c1C(=O)NCCc1ccccc1	3.8*	11.6	1.1	11.3*	2.4	0.7
CN1/C(=C\C(=S)NC(=O)c2ccccc2Cl)C(C)(C)c2ccccc21	-1.1	19.8	-1.5	-1.6	-0.6	-1.8
O=C(Oc1cccc2ccccc12)c1ccccc1	1.8	.	7.1*	3.3	0.1	-1.2
Cc1noc(C)c1COc1ccc(CC(=O)NC2CCCCCC2)cc1	-0.6	-1.6	4.7*	-3.1	-1.4	-0.8
N/C(=N\OC(=O)COc1ccc(Cl)cc1Br)c1cccnc1	1.1	10.2	1.1	11.2*	1.8	-0.7
COc1ccccc1C(=O)NCC(=O)OCc1csc(-c2ccccc2)n1	0.5	12.4	0.3	8.9	5.7*	0.1
Cc1cccc(N(C(=O)CCC(=O)Nc2cc(C)on2)C(C(=O)NC2CCCC2)c2ccc(C)o2)c1 (configuration not stated)	1.0	4.9	-1.0	3.8	-1.0	2.2*
O=C(NCc1cccs1)c1nc(-c2cccs2)no1	0.6	9.7	4.3*	1.7	0.6	-1.5
Cc1cc(C)c2nc(NNC(=O)c3ccc(S(=O)(=O)N4CCCC(C)C4)cc3)sc2c1 (configuration not stated)	-1.7	23.1	1.1	-10.0	-4.1	-1.6
CCc1nc(SC)[nH]c(=O)c1C	-0.4	0.1	0.4	0.2	2.2	-0.5
CC(c1nnc(SCC(=O)N(C)C2CCS(=O)(=O)C2)n1-c1ccccc1)N(C)C (configuration not stated)	3.7*	-0.8	0.3	0.8	-1.4	-1.2
O=C(NC1=NCCS1)Nc1ccccc1	2.8	16.6	0.7	10.9*	3.3	-0.2
COc1ccc(NC(=O)Nc2c(O)ccc3ccccc23)cc1	-0.4	67.4*	0.4	-0.7	-0.6	-1.9
CC1=NN(c2ccccc2)C(=O)/C1=C\c1sccc1C	0.4	41.6	1.2	1.6	3.0	1.7*
CCCc1c(C(=O)Nc2ccc(C(F)(F)F)cc2)cnn1-c1ccccc1	-0.2	110.2*	-1.4	-0.4	-1.1	-1.2
Cc1cn(CC(=O)NCc2ccc3c(c2)OCO3)c(=O)[nH]c1=O	-0.6	.	0.9	-2.0	1.3	-0.5
Cn1cc([C@]2(O)C(=O)Nc3ccc(Br)cc32)c2ccccc21	0.2	.	.	0.9	0.9	0.9*
CC(=O)c1ccccc1NS(=O)(=O)c1c(C)nn(-c2ccccc2)c1C	-1.2	-0.2	-0.6	-1.0	0.5	-1.6
CCOC(=O)N(C)[C@H]1C[C@H]2c3[nH]c4cccc(-c5cccc(F)c5)c4c3CCN2C(=O)[C@H]1[C@H](C)O	-0.9	.	.	-2.4	-2.5	-1.8
O=C(CSc1nc2ccccc2c(=O)n1NC(=O)c1ccccc1)c1ccc(Cl)cc1	2.8	-1.5	3.2	12.2*	3.2	0.4
CCNC(=S)Nc1ccc(C)c(Cl)c1	-0.3	3.6	-1.1	1.2	0.6	-1.8
O=C(/C=C/c1cccs1)Nc1nc(-c2ccccc2)cs1	-0.3	-6.2	-1.2	4.5	-2.4	-0.5
SMILES	DAX1 inh-1	AHR act	DAX1 inh-2	hgDAF-12 ag	hcDAF12 agonist	ssDAF-12 act
O=C(Nc1cc2c(cc1Cl)OCCCO2)c1ccc(F)cc1	2.1	-1.3	2.4	8.0	1.6	-0.8
CCCCn1c(O)c(/C=C2\C=NN=C2c2ccccc2)sc1=S	-0.7	66.4*	0.8	-2.7	1.9	-0.6
CCOc1ccc(C(=O)Nc2cc(C)ccn2)cc1	3.6*	-16.0	-2.6	7.0	3.6	0.6
COc1ccc(CNC(=O)[C@H](C)NC(=O)C2CCN(C(=O)[C@@H](N)Cc3ccccc3)CC2)cc1	0.9	0.9	6.1*	6.1	-1.4	-1.3
COc1ccc(NC(=O)CN2CCc3ccccc3C2)c(OC)c1	0.2	15.2	-0.2	-0.3	-2.4	-1.0
O=C(NC1CC1)c1cccc(-c2cncc3nccn23)c1	-0.3	.	.	4.0	-1.2	-0.3
Cc1ccc(NS(=O)(=O)c2ccc(Br)s2)nc1	0.3	6.4	2.4	-3.0	-0.7	1.3*
Cc1nnc(-c2ccccc2)o1	0.1	2.4	0.6	0.6	-0.1	-0.8
COc1ccccc1NC(=S)N(Cc1ccco1)Cc1cc2cccc(C)c2[nH]c1=O	-1.6	48.4*	-2.2	0.3	-2.6	-1.2
COC(=O)N/N=C/c1cn(CCCOc2ccccc2)c2ccccc12	-1.0	17.8	0.6	4.0	-3.5	-1.7
CCOC(=O)CC[C@@H]1CC[C@]2(CCCN(C(=O)C(C)(C)C)C2)O1	0.0	.	.	4.3	1.3	-0.9
CC(=O)Nc1ccc(NC(=O)c2oc3cc(C)c(C)cc3c2C)cc1	0.3	-5.3	-0.5	-0.2	-2.6	-1.7
Cc1cccc(OCCNC(=O)c2cncc(Br)c2)c1	0.3	6.8	1.1	2.0	0.1	3.3*
Cc1ccc(-c2nc(N/N=C/c3ccccc3[N+](=O)[O-])c3ccccc3n2)cc1	0.9	10.3	2.2	9.5	4.0	0.1
Cc1cc(NC(=S)Nc2cccc3ccccc23)n[nH]1	-0.3	51.9*	0.1	2.8	4.6	-0.3
COc1cc2c(c(OC)c1OC)-c1ccc(SC)c(=O)cc1C(NC(=O)C(F)(F)F)CC2 (configuration not stated)	3.7*	.	-0.2	-5.8	0.8	-0.9
COc1ccc(C(=O)Nc2nc3ccccc3s2)cc1	1.0	-3.2	-3.3	7.2	2.7	-0.1
O=C(O)c1cc(=O)c2ccccc2[nH]1	0.4	13.7	3.3	4.6	6.4*	1.5*
COc1ccccc1N(CC(O)Cn1c2ccccc2c2ccccc21)S(=O)(=O)c1ccccc1 (configuration not stated)	0.2	44.5	-0.6	-2.7	0.1	-1.0
COc1ccc(Br)cc1CNC(=O)CCc1nc(-c2ccccc2F)no1	-0.3	19.9	-0.8	-1.0	-1.7	-1.8
CC(C)(C)c1cc(NC(=O)c2ccc(OC3CCCC3)cc2)no1	0.8	4.0	1.0	2.5	2.1	-1.3
Cc1cc(N2CCN(c3ccc(F)cc3)CC2)nc2cc(O)ccc12	0.0	97.5*	-0.8	-1.4	-1.7	-1.5
COc1ccc(-c2nc3cccc(C)n3c2NCc2ccco2)cc1OC	-0.8	56.6*	-1.0	0.7	-1.2	-1.0
COc1cc(/C=C/c2nc3ccccc3c(=O)[nH]2)cc(OC)c1OC	0.2	23.1	-3.2	4.7	-0.6	-1.0
CCOC(=O)/C(C#N)=C/c1cn(CCOc2ccccc2)c2ccccc12	-0.2	-0.3	-0.1	1.3	-1.4	6.7*
